Measured values: the supplement of paper PMC3334620
Whole data set: some 33,000 sequences, median “E-score (-0.5 to 0.5)” near -0.0034, cut for the highest 2% near 0.25. What follows is part of a selection rich in the highest values, with near analogues and random picks from the rest.

What follows are sequences tested against T1, Yap3 (UniProt P38749) (assay: PBM E-score (8-mer binding enrichment) (E-score (-0.5 to 0.5)); higher = stronger / more preferred TF binding). Details: protein concentration: 100 nM; construct: GST-full length.
T1 sequence: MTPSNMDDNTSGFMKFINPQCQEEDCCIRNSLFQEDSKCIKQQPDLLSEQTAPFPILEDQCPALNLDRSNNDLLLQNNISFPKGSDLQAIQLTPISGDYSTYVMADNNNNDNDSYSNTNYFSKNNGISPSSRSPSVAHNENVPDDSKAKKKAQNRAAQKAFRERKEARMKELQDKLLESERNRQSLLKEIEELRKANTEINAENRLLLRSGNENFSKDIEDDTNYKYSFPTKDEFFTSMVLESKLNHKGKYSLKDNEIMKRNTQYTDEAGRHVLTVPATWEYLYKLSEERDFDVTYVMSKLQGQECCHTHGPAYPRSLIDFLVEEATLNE
Procedure, shortened: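 Full-length yeast transcription factors or their DNA-binding domains, GST-tagged and expressed with PURExpress, were applied at about 100-200 nM to universal all-10-mer Agilent arrays. These arrays had been made double-stranded by primer extension on fresh or once-stripped slides. Detection used fluorescent anti-GST, normalisation used masliner, and E-scores for ungapped eight-base words pooled with reverse complements came from the Universal PBM Analysis Suite.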

In order of falling “PBM E-score” value:
1. CTTACTAA  0.443
2. ATATTAAA  0.378
3. ATTTGTAA  0.373
4. AATTAGTA  0.369
5. ATATTAAT  0.351
6. CTTACGTA  0.349
7. TTATTAAA  0.34
8. GTTACTAA  0.339
9. ATTACGAA  0.329
10. TAAGAACA  0.326
11. AAATGAAA  0.324
12. AAATTAAA  0.319
13. ATTTGTCA  0.313
14. AATTAGTC  0.303
15. AATACGTA  0.296
16. GAATGATA  0.295
17. ATTACGGA  0.295
18. TTAGTAAA  0.295
19. CATTAGTA  0.289
20. AAATGATA  0.275
21. ATATTAAC  0.274
22. CTTTGTAA  0.27
23. TTAGTCAA  0.27
24. AATTAGTG  0.269
25. ATTACGAC  0.269
26. ATGAATGG  0.268
27. GGAGTAAA  0.267
28. TATGAATA  0.266
29. ATTGAAAA  0.266
30. GATGACAA  0.264
31. ACATGATA  0.263
32. ATTGAAAT  0.263
33. CTAGTTAA  0.26
34. CTTACGAA  0.259
35. TCATTAAA  0.258
36. ATTGAATA  0.256
37. AGTACGAA  0.245
38. GATGAATA  0.242
39. CGTTAGTA  0.241
40. ATTACGGC  0.241
41. AATAGCGA  0.24
42. TAATGATA  0.239
43. ATAGTAAA  0.238
44. AAATTAAT  0.229
45. ACATTAAA  0.229
46. ATTACGAG  0.228
47. GAAGAACA  0.225
48. TAATGAAA  0.218
49. GATTAGTA  0.218
50. GAGAAACA  0.218
51. CAATCAAC  0.217
52. CTTACTAC  0.211
53. AACTTATT  0.21
54. AATGAAAT  0.21
55. ATGAATTG  0.208
56. AGTTAGTA  0.195
57. TAATTGCA  0.195
58. AGATTAAT  0.194
59. AAATGATT  0.19
60. CTATTAAC  0.188
61. GCATGATA  0.184
62. GTTACGTA  0.182
63. GTTACGAA  0.181
64. GCATTAAA  0.177
65. ATATTAGA  0.175
66. GCGAATCA  0.173
67. CATTGTAA  0.172
68. CTTACTCA  0.164
69. GTTACTCA  0.161
70. TGAGTAAA  0.161
71. CTTGAAAA  0.161
72. CATACGTA  0.156
73. AAGGAAAA  0.156
74. ATTGAAAC  0.155
75. AACTAGGT  0.154
76. CTTTGTCA  0.15
77. AAGTCGCG  0.146
78. CATGACAA  0.143
79. ATTGAAAG  0.143
80. GTAGTTAA  0.142
81. GTATTAAA  0.141
82. AGAACGCG  0.14
83. CAATGATA  0.137
84. AAATTAAC  0.136
85. CTATTAAA  0.135
86. GTTTGTCA  0.133
87. GATGACAC  0.132
88. GTGCTTTA  0.121
89. TCTTGTAA  0.118
90. GTACTGAA  0.117
91. ATTTGTAG  0.117
92. ACATGATC  0.115
93. ATAGTTAA  0.114
94. TGATTAAA  0.113
95. CTTGAATA  0.113
96. ACAAGGAT  0.113
97. ACCGCAAA  0.109
98. CGTACAAA  0.108
99. GTTACTGA  0.106
100. ATGAATGA  0.106
101. ACTACGAA  0.099
102. CATTAGTC  0.0988
103. GTAGAGAA  0.0971
104. CTAGTAAA  0.0933
105. CTTACGTC  0.0927
106. AGAACACG  0.0921
107. AAGAGTAA  0.0872
108. ACCTTATC  0.0868
109. GTTTGTAA  0.0859
110. CATACGAC  0.0835
111. ATATTAAG  0.0834
112. AATACGTG  0.0823
113. CGAGCTGA  0.081
114. ATTACGGG  0.0809
115. CAATGAAA  0.077
116. TAGGTAGA  0.076
117. GTTTCATA  0.0741
118. ATGAATGC  0.0737
119. AAGAGATT  0.0728
120. AGTTAGTC  0.0694
121. ATTTGTAC  0.0689
122. CGGTTCGA  0.0689
123. GTTCACGA  0.0641
124. ACTCGAGC  0.0632
125. ATGGCAAT  0.0617
126. AGACTATC  0.0563
127. CTTTGTAC  0.0552
128. CGGATAGC  0.052
129. CTTACGAC  0.0511
130. GTATTAAC  0.0508
131. ATACTTAC  0.0503
132. CTCACGAA  0.05
133. AACCTTCG  0.0416
134. CATTAGCA  0.0386
135. GTTCATAA  0.0365
136. GCAAAAGC  0.0339
137. GCAGTGTA  0.0324
138. AGAAGTCG  0.0232
139. TAACGCTA  0.023
140. AGCAAAGA  0.0203
141. CATGAATA  0.0196
142. ATTGAATC  0.0178
143. AGAGACGC  0.0051
144. GGGATTAC  0.00382
145. GACCAGAA  -0.00826
146. CGTGCGAG  -0.0121
147. TAGGGCAA  -0.0175
148. CATCTACG  -0.0208
149. CGTCGCAG  -0.0218
150. CTAGTCAA  -0.0259
151. CTTGTCCA  -0.0307
152. AGGTATGG  -0.0324
153. ATTGGGCA  -0.0331
154. ATCCTCTC  -0.0398
155. CAAGAACA  -0.0451
156. CAAGCTAG  -0.0475
157. AAAGATCT  -0.0503
158. ACGCGGGG  -0.0549
159. CAAGGGAC  -0.0565
160. ACTTAGTG  -0.0604
161. GGCTACGA  -0.0605
162. CGAGTGTA  -0.0629
163. ATGCCGTC  -0.0725
164. GTAGTCAA  -0.0796
165. GAGTGGAC  -0.0806
166. ACGGCTAT  -0.0939
167. GGAGTAAC  -0.103
168. AATTAGGG  -0.107
169. GGATTGCC  -0.116
170. GAGAAGCA  -0.118
171. GACTCGTA  -0.126
172. AAATGATC  -0.129
173. CCTCTGGA  -0.136
174. CGGAGCTA  -0.142
175. GGAGAAGA  -0.148
176. GCCCGTAC  -0.155
177. GTGAACAC  -0.156
178. ATAGGGCC  -0.174
179. CCTACCCG  -0.174
180. CAGACCTC  -0.181
181. CGCGTGGA  -0.183
182. CCTTCATC  -0.195
183. GCATGGGA  -0.197
184. CCCAAAGG  -0.2
185. ACACCACC  -0.209
186. CACCAGAG  -0.215
187. GAGGCCAC  -0.223
188. GAGCGTCC  -0.223
189. CGACCCAG  -0.23
190. CAACGGTG  -0.243
191. AGAGAGGA  -0.261
192. GCTCCTAA  -0.265
193. CTCCTCCC  -0.358
